Screening results (PubChem BioAssay)
Pf growth 48h = P. falciparum growth inhibition at 48 hours (one generation); Potency, µM (series often up to 28.7 µM), without a hit: at the highest dose activity change, negative = inhibition, hits mostly inhibitors; P. falciparum luciferase growth in erythrocytes, 48 h; hit rate 5.9% among 310,000; AID 504832; note: potency is the fitted concentration of half-maximal effect; % is set by controls: 0 for no effect and ±100 for the full control effect
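Luminescence readout; reporter = integrated firefly luciferase in P. falciparum. RBC culture at 2% hematocrit, 0.1% parasitemia final, 37 C/5% CO2; decreased signal taken as growth inhibition.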
Giardia FBPA inh = blocks Giardia fructose-bisphosphate aldolase activity; A8B2U2; purified Giardia FBPA; Potency, µM (doses to about 59.6 µM), for inactives: at the top dose activity, negative = inhibition, hits mostly inhibitors; hit rate 0.71% among 290,000; AID 2451; note: potency is the fitted concentration of half-maximal effect; % is set by controls: 0 for no effect and ±100 for the full control effect; nearly all actives have a fitted effect of over 55% in size
Target sequence (A8B2U2 whole entry, looked up): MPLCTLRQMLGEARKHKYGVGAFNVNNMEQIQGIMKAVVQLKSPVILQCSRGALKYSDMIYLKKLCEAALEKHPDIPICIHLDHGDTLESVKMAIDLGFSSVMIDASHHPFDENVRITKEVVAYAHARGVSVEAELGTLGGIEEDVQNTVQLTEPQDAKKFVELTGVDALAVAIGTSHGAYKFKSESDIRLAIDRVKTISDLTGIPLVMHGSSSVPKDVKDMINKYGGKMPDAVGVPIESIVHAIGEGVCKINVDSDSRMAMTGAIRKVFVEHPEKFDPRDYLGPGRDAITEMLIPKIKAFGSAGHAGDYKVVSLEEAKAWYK
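Giardia FBPA (40 nM reagent) was preincubated 10 min at RT with compound (up to 57.5 uM final), then substrate plus GAPDH/TPI/NAD/arsenate coupling system with diaphorase/resazurin was added; resorufin fluorescence (525/598 nm) was read after 20 min.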
Shiga inhibitor = inhibitors of Shiga toxin in Vero cells; Vero cells, Shiga toxin protein synthesis inhibition reporter; inhibition, % at 38.7 µM; hit rate 9.2% among 290,000; in the data active = inhibition mostly above about 28%, no sharp cut-off; inactive = mostly below about 43%; note: 0% is about no effect
NS1 inh = inhibitors of influenza NS1 protein function; hit rate 0.4% among 270,000; AID 2326; Potency, µM (titrated, usually from 46.1 µM), for the others: top-dose activity, positive = more growth; calls by dose curve; note: potency is the fitted concentration of half-maximal effect; actives are rising curves; nearly all actives have a fitted effect of over 50% in size
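Read-out: OD600 growth recovery of NS1-expressing budding yeast. Cells grown overnight at 30C in -URA glucose medium, washed, resuspended and diluted 1:100 in 2% galactose assay medium, pH 6.0. Same strain lacking NS1 served as positive control.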
CHX counter = counter-screen for Shiga toxin inhibitors: cycloheximide protein synthesis inhibition. cell reporter, cycloheximide protein synthesis inhibition counterscreen. max response, %. hit rate 12% among 300,000; in the data active = max response mostly above about 13%, no sharp cut-off; inactive = mostly below about 14%; note: read at 38.3 µM for the half of the compounds with a filed dose; 0% is about no effect
Pf growth 96h = inhibits malaria parasite growth, 96 h; P. falciparum luciferase reporter growth, 96 h; Potency, µM (series often up to 28.7 µM), inactives show at the top dose activity change, negative = inhibition, actives largely listed as inhibitors; hit rate 6.9% among 320,000; AID 504834; note: potency is the fitted concentration of half-maximal effect; % is set by controls: 0 for no effect and ±100 for the full control effect
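96 h incubation, 37 C, 5% CO2, of luciferase-reporter P. falciparum-infected RBCs (2% hematocrit, 0.05% parasitemia final) with test compounds; endpoint luminescence.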
Active calls of the source: *. Sampled rows, rich in hits. Any-hit rate of the full collection: about 21%. Unless noted, calls come from the whole dose curve; as a rule, active = well fitted curve in the direction sought with a large enough effect; inconclusive = small, poorly fitted or top-dose-only effect, or another doubt; inactive = no such curve, though single readings can be large; an effect the other way counts as inactive or inconclusive.

For CC(C)C(=O)Nc1nc(-c2ccc3c(c2)CCN3C(=O)C2CC2)cs1 the results were Pf growth 48h -20%, Giardia FBPA inh -11%, Shiga inhibitor 59*, NS1 inh 9%, CHX counter 24 and Pf growth 96h -17%.
Screening COc1ccccc1CNC(=O)C1CCN(S(=O)(=O)c2ccc3nc4c(c(C(=O)O)c3c2)CCCC4)CC1 returned Pf growth 48h 9%, Shiga inhibitor -5, NS1 inh 9%, CHX counter 2 and Pf growth 96h -26%.
`COc1ccc(Cl)cc1NC(=O)CN(C)C(=O)CN1C(=O)NC2(CCCC2)C1=O` gave Pf growth 48h 12% and Pf growth 96h 55%.
Screening O=C([O-])[C@@H]1[O][Sb+]([O][Sb+]2[O][C@H]([C@H](O)CO)[C@H](O)[C@H](C(=O)[O-])[O]2)[O][C@H]([C@H](O)CO)[C@@H]1O returned Giardia FBPA inh 1%, Shiga inhibitor 1 and CHX counter -6.
`COc1ccccc1Oc1c(C)oc2c(CN3CCN(CCO)CC3)c(O)ccc2c1=O` gave Pf growth 48h 22%, Giardia FBPA inh 4%, Shiga inhibitor 21, NS1 inh 1%, CHX counter -3 and Pf growth 96h -5%.
`Cc1ccc(CNC(=O)CCC(=O)Nc2nnc(C(C)C)s2)cc1` gave Pf growth 48h 23%, Giardia FBPA inh -9%, Shiga inhibitor 9, NS1 inh 2%, CHX counter -2 and Pf growth 96h 37%.
`O=C(CC(=O)NCc1cccnc1)NCc1cccnc1` gave Pf growth 48h 8%, Giardia FBPA inh 1%, Shiga inhibitor -12, NS1 inh 3%, CHX counter -5 and Pf growth 96h 10µM*.
Screening CC(/C=N/NC(=O)c1ccncc1)=C\c1ccccc1 returned Pf growth 48h inconclusive, Giardia FBPA inh 0%, Shiga inhibitor 52*, NS1 inh -11%, CHX counter 23* and Pf growth 96h 33%.
For Cc1ccc2[nH]c3c(c2c1)CCCC3=O the results were Pf growth 48h 38%, Giardia FBPA inh inconclusive, Shiga inhibitor 22, NS1 inh -18%, CHX counter 17* and Pf growth 96h 85%.
`O=c1c2cc(Br)ccc2nc2n1CCCCC2` gave Pf growth 48h 9%, Shiga inhibitor 55, NS1 inh -17%, CHX counter 29* and Pf growth 96h 85%.
`CCOC(=O)c1cc(C(=O)Nc2ccccc2F)nn1C` gave Giardia FBPA inh 2%, Shiga inhibitor 72*, NS1 inh -8%, CHX counter 37* and Pf growth 96h 334%.
Screening Cc1csc(=O)n1CCC(=O)OCC(=O)Nc1ccc(Cl)cn1 returned Pf growth 48h 24% and Pf growth 96h 6%.
COc1ccc(N2CCN(c3ncnc4c3[nH]c3ccccc34)CC2)cc1 was read as Pf growth 48h inconclusive, Giardia FBPA inh -3%, Shiga inhibitor -16, NS1 inh 6%, CHX counter -1 and Pf growth 96h inconclusive.
COc1ccc(-c2nc(-c3ccccn3)nc(N3CCN(C)CC3)c2C#N)cc1 was read as Pf growth 48h inconclusive, Giardia FBPA inh 9%, Shiga inhibitor -4, NS1 inh inconclusive, CHX counter 2 and Pf growth 96h inconclusive.
For CC1CCC(NC(=O)c2ccc(COc3ccccc3)o2)CC1 (configuration not stated) the results were Pf growth 48h 8% and Pf growth 96h inconclusive.
`Cc1ccc(C(c2c(C)nn(-c3ccccc3)c2N)c2c(C)nn(-c3ccccc3)c2N)cc1` gave Pf growth 48h 10µM*, Giardia FBPA inh -2%, Shiga inhibitor -7, NS1 inh 8%, CHX counter -4 and Pf growth 96h 13µM*.
For Cc1ccc(S(=O)(=O)NC2CC(C)(C)N(O)C(C)(C)C2)cc1 the results were Pf growth 48h -28% and Pf growth 96h inconclusive.
`CC(=O)Nc1ccc(NC(=O)CSc2nnnn2-c2ccc(F)cc2)cc1` gave Pf growth 48h inconclusive, Giardia FBPA inh 1%, Shiga inhibitor -3, NS1 inh 3%, CHX counter 6 and Pf growth 96h 102%.
Screening Cc1cc(C)n(-c2nc3ccccc3s2)n1 returned Pf growth 48h 140%, Giardia FBPA inh 0%, Shiga inhibitor 109*, NS1 inh -4%, CHX counter 56* and Pf growth 96h 13%.
Screening Cc1sc(NC(=O)Nc2ccccc2)c(C(N)=O)c1C returned Pf growth 48h 86%, Giardia FBPA inh -8%, Shiga inhibitor 72*, NS1 inh -1%, CHX counter 43* and Pf growth 96h -28%.
For Cc1cc(OCc2cc(C(=O)NC3CCC3)no2)cc(C)c1Cl the results were Pf growth 48h inconclusive, Giardia FBPA inh 11%, Shiga inhibitor -2, NS1 inh -17%, CHX counter 4 and Pf growth 96h -2%.
Screening O=C(NC1CCCCC1)C(=O)c1c[nH]c2ccccc12 returned Pf growth 48h 66%, Shiga inhibitor 69*, NS1 inh -18%, CHX counter 32* and Pf growth 96h 2%.
`NC(=O)Nc1ccc(Cl)cc1` gave Pf growth 48h 90%, Giardia FBPA inh 0%, Shiga inhibitor 17, NS1 inh -4%, CHX counter -2 and Pf growth 96h 35%.
`COc1ccc(NC(=O)C2CCCN(S(=O)(=O)c3ccc4[nH]c(=O)ccc4c3)C2)cc1OC` (configuration not stated) gave Pf growth 48h 24%, Giardia FBPA inh 0%, Shiga inhibitor 12, NS1 inh -7%, CHX counter 25 and Pf growth 96h 12µM*.
`Cc1cc(Cl)cc(Cl)c1OCCN1CCCC1` gave Pf growth 48h 16%, Giardia FBPA inh -29%, Shiga inhibitor -11, NS1 inh -5%, CHX counter -2 and Pf growth 96h 7%.
Screening COc1ccccc1N1CCN(C(c2ccc(N(C)C)cc2)c2nnnn2CCc2ccccc2)CC1 (configuration not stated) returned Pf growth 48h 9.3µM*, Giardia FBPA inh -3%, Shiga inhibitor 14, NS1 inh 11%, CHX counter -1 and Pf growth 96h inconclusive.
`C=C(C(=O)OC)C(NC(=O)OC)c1ccccc1` (configuration not stated) gave Giardia FBPA inh -1%.
`COc1ccc(CCN2CCCC(CN(C)Cc3cc(OC)ccc3OC)C2)cc1` (configuration not stated) gave Pf growth 48h inconclusive, Giardia FBPA inh 6%, Shiga inhibitor 19, NS1 inh 0%, CHX counter -2 and Pf growth 96h 15µM*.
`COc1ccc(-n2nc(C(=O)NCC(=O)N3CCC4(CC3)OCCO4)c3ccccc3c2=O)cc1Cl` gave Pf growth 48h 46%, Giardia FBPA inh 5%, Shiga inhibitor 54*, NS1 inh -1%, CHX counter 23* and Pf growth 96h 118%.
Screening Cc1nc(C)c(/C(O)=C/c2nc3ccc([N+](=O)[O-])cc3oc2=O)o1 returned Pf growth 48h 74%, Giardia FBPA inh 13µM*, Shiga inhibitor 16, CHX counter 12 and Pf growth 96h inconclusive.
For CCOC(=O)N1CCN(C(=O)c2noc3c2COc2ccccc2-3)CC1 the results were Pf growth 48h -29%, Shiga inhibitor 20, NS1 inh 4%, CHX counter 20* and Pf growth 96h inconclusive.
